Laboratory results as given in PubChem BioAssay (EPA / NIEHS).
Values joined by “and” are separate entries in the source; they are usually repeats but may differ in a detail not shown here. Identical values can stand only once. Some compounds were tested as several samples or in several runs, with calls that do not always agree. Active and inactive are the calls of the source. Rule for the calls: active = hit-call score of the fitted dose curve at least 0.9, where 1 is the maximum; inactive = score below 0.9.

Assay: ATG_CRE_CIS: Attagene CIS-FACTORIAL HepG2 Assay for human cAMP Responsive Element (CRE) binding protein 3 (AID 2282926)
Details: HepG2 CRE cis-reporter, Attagene multiplexed mRNA; actives raise or lower the signal
Description: ATG_CIS is a cell-based, multiplexed-readout assay that uses HepG2, a human liver cell line, with measurements taken at 24 hours after chemical dosing in a 24-well plate.ATG_CRE_CIS is one of 52 assay component(s) measured or calculated from the ATG_CIS assay. It is designed to make measurements of mRNA induction, a form of inducible reporter, as detected with fluorescence intensity signals by Reverse transcription polymerase chain reaction (RT-PCR) and Capillary electrophoresis technology.Data from the assay component ATG_CRE_CIS was analyzed into 1 assay endpoint. This assay endpoint, ATG_CRE_CIS, was analyzed with bidirectional fitting relative to DMSO as the negative control and baseline of activity. Using a type of inducible reporter, measures of mRNA for gain or loss-of-signal activity can be used to understand the reporter gene at the transcription factor-level as they relate to the gene CREB3. Furthermore, this assay endpoint can be referred to as a primary readout, because this assay has produced multiple assay endpoints where this one serves a reporter gene function. To generalize the intended target to other relatable targets, this assay endpoint is annotated to the dna binding intended target family, where the subfamily is basic leucine zipper.
Human liver HepG2 cells are transiently transfected with multiple reporter transcription units (MRTUs) in 6-well plates using FuGene 6 reagent (Roche; 3 ml FuGene/1 mg DNA). The MRTU constructs are regulated by a cis-regulating element (promoter). […] A major difference between the CIS and TRANS system is that in CIS activities of endogenous TFs are measured, whereas the TRANS assay evaluates changes in activities of exogenous, chimeric NR-Gal4 proteins. […] At the end of 24 hour incubation, total RNA was isolated using TriZol reagent (Invitrogen). The isolated RNA is then reverse-transcribed using oligo(dT) primer and Mo-MLV reverse transcriptase (Invitrogen) with DNAse I (Ambion) treatment for 30 min. The one-tenth of the produced cDNA was amplified by PCR using Taq DNA polymerase (Invitrogen) and two reporter sequence-specific primers. The PCR products were fluorescently labeled by primer extension with 6-arboxyfluorescein (6-FAM) 5'-labeled reporter sequence-specific primer (2 min at 95 C, 20 s at 68 C and 10 min at 72 C) and these products were digested with 5U of HpaI (New England Biolabs) for 2h at 37 C. The fragments were purified using Qiaquick PCR columns (Qiagen), analyzed on an ABI 3130xL genetic analyzer (Applied Biosystems) with peak positions identified by using a set of X-rhodamine (ROX)-labeled MapMarker1000 molecular weight standards (BioVentures). The raw capillary electrophoresis data was processed using Attagraph software (Attagene).

Structure (SMILES) | outcome | AC50
CCCCC(CC)COC(=O)CCCCC(=O)OCc1ccccc1 (stereo unspecified) | inactive | 
Oc1cc2ccccc2c2ccccc12 | inactive | 
O=C(OCCOCCOC(=O)c1ccccc1)c1ccccc1 | inactive | 
CC(O)C(=O)O (stereo unspecified) | inactive | 
CCOC(=O)CC(O)(CC(=O)OCC)C(=O)OCC | inactive | 
CCCOc1sc(C(=O)N2CCC(c3cc(CN)ccc3F)CC2)c(C)c1Br | inactive | 
NCC(F)(F)C(F)(F)C(F)(F)C(F)(F)C(F)(F)C(F)(F)C(F)(F)F | inactive | 
Nc1cccc2c(N)cccc12 | inactive | 
Cc1ccc(S(=O)(=O)O)c(C)c1 | inactive | 
CC(C)(C)c1ccc(O)c(C(C)(C)C)c1 | inactive | 
Cc1cc(C)c(O)c(C)c1 | inactive | 
FC(F)(I)C(F)(F)C(F)(F)C(F)(F)C(F)(F)C(F)(F)I | inactive | 
CC(O)CO (stereo unspecified) | inactive | 
O=C1OC2(c3ccccc31)c1cc(Br)c(O)c(Br)c1Oc1c2cc(Br)c(O)c1Br | inactive | 
CCCCCCCCCCCCCC[N+](C)(C)C | inactive | 
Oc1cccc(O)c1 | inactive | 
CC(C)(C)CC(C)(C)c1ccc(O)c(-n2nc3ccccc3n2)c1 | inactive | 
CC(C)(C)c1cccc(C(C)(C)C)c1O |  | 146 µM (active)
NC(=O)N(O)[C@@H]1C=C[C@H](Oc2cccc(Oc3ccc(F)cc3)c2)C1 |  | 22.6 µM (active)

Structure (SMILES) | outcome | AC50
CCCCCCCCCCCCc1ccccc1S(=O)(=O)O | inactive | 
CC(C)(C)c1cc(C(C)(C)C)c(O)c(C(C)(C)C)c1 | inactive | 
COCC(C)O (stereo unspecified) | inactive | 
CN1CCC[C@H]1c1cccnc1 | inactive | 
CCC(C)(C)C1CCC(O)CC1 (stereo unspecified) | inactive | 
C[C@@H]1C[C@H]2[C@@H]3CCC4=CC(=O)C=C[C@]4(C)[C@@]3(F)[C@@H](O)C[C@]2(C)[C@@]1(O)C(=O)COP(=O)(O)O | inactive | 
N#C[C@@H]1CC(F)(F)CN1C(=O)CNC1CC2CCC(C1)N2c1ncccn1 (stereo partly specified) | inactive | 
CCCCCCC(=O)O | inactive | 
CCCCCCCCOC(=O)CCCCCCCCC(=O)OCCCCCCCC | inactive | 
CCCOC(=O)c1ccc(O)cc1 | inactive | 171 µM (active)
O=C(O)c1ccccc1C(c1ccc(O)cc1)c1ccc(O)cc1 | inactive | 
NC(=O)N1C(=O)C(C(=O)c2cc(Cl)cs2)c2cc(F)c(Cl)cc21 (stereo unspecified) | inactive | 
CC#C[C@]1(O)CC[C@H]2[C@@H]3CCC4=CC(=O)CCC4=C3[C@@H](c3ccc(N(C)C)cc3)C[C@@]21C | inactive | 49.8 µM (active) and 47.6 µM (active) and 23.3 µM (active)
COc1ccc([N+](=O)[O-])cc1N | inactive | 
CC(C)CCCCCCOC(=O)CCCCC(=O)OCCCCCCC(C)C | inactive | 
c1ccc2c(c1)ccc1ccccc12 | inactive | 
CC[C@H](c1ccc(O)cc1)[C@@H](CC)c1ccc(O)cc1 | inactive | 
OC1CCC(C2CCCCC2)CC1 (stereo unspecified) | inactive | 
ClC1=C(Cl)C(Cl)(Cl)C(Cl)=C1Cl | inactive | 11.9 µM (active)
